Test results as given in a collection of fitness landscapes (doi:10.1016/j.celrep.2020.107928).
In all, about 81,000 sequences were measured (“one-hybrid fitness for binding NBS DNA”: median about -0.1, highest 2% from about 0.36 on). This is one part of a sample in which the highest values are shown more often than they occur.

B1: Caulobacter ParB omega fusion; a variant is named by its letters at X, in order, B8GW30 (parent)
chain: MESVVVGEPGMSEGRRGLGRGLSALLGEVDAAPAQAPGEQLGGSREAPIEILQRNPDQPRRTFREEDLEDLSNSIREKGVLQPILVRPSPDTAGEYQIVAGERAWRAAQRAGLKTVPIMVRELDDLAVLEIGIIENVQRADLNVLEEALSYKVLMEKFERTQENIAQTIGKSXSHVANXMRLLXLPDEVQSYLVSGELTAXHARAIAAAADPVALAKQIIEGGLSVRETEALARKAPNLSAGKSKGGRPPRVKDTDTQALESDLSSVLGLDVSIDHRGSTGTLTITYATLEQLDDLCNRLTRGI

Variants of: B1
Test: one-hybrid fitness for binding NBS DNA (the Noc-binding site; scaled: cognate 1, non-cognate 0); higher = stronger binding
Details: with NBS DNA site
Outline: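 In E. coli USO, a HIS3 reporter with its site placed 19 bp from the promoter was used to select Caulobacter ParB variants randomised at four specificity codons. Growth lasted 48 hours at 37°C on histidine-free M9 containing 0.1 mM IPTG and 5 mM 3-AT. Fitness was taken as the log change in variant-to-wild-type read ratio from Illumina sequencing of pre- and post-selection plasmids, rescaled between the non-cognate and cognate sites.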

| Variant | one-hybrid fitness for binding NBS DNA |
| --- | --- |
| WLRR | ≤ 0.2 |
| NYAI | ≤ 0.2 |
| IRSK | ≤ 0.2 |
| DSWA | ≤ 0.2 |
| ITVR | ≤ 0.2 |
| GKRG | ≤ 0.2 |
| QMVM | ≤ 0.2 |
| QHKM | 0.379 |
| QMKM | 0.416 |
| QMQM | ≤ 0.2 |
| QKPM | ≤ 0.2 |
| QKKM | 0.409 |
| QKVM | 0.273 |
| QHVM | ≤ 0.2 |
| QHNM | ≤ 0.2 |
| GAKC | ≤ 0.2 |
| KIRV | ≤ 0.2 |
| QELA | ≤ 0.2 |
| RQLA | ≤ 0.2 |
| DCST | ≤ 0.2 |
| RHST | 0.435 |
| RHSF | ≤ 0.2 |
| RHSQ | ≤ 0.2 |
| RISH | ≤ 0.2 |
| RSST | 0.426 |

| Variant | one-hybrid fitness for binding NBS DNA |
| --- | --- |
| RFST | 0.217 |
| RDST | ≤ 0.2 |
| RPST | ≤ 0.2 |
| RCST | 0.531 |
| RWST | ≤ 0.2 |
| RISP | ≤ 0.2 |
| RIST | 0.398 |
| KFSS | ≤ 0.2 |
| KFVF | ≤ 0.2 |
| LRQC | ≤ 0.2 |
| DWDT | ≤ 0.2 |
| RAST | 0.405 |
| RAIT | 0.22 |
| RASG | ≤ 0.2 |
| WCGS | ≤ 0.2 |
| WSGA | ≤ 0.2 |
| LRTY | ≤ 0.2 |
| RPRS | ≤ 0.2 |
| RCIS | 0.281 |
| RLYS | 0.34 |
| RCRS | 0.661 |
| RLRS | 0.541 |
| RLRH | 0.322 |
| RSYS | 0.409 |
| RSPS | ≤ 0.2 |

| Variant | one-hybrid fitness for binding NBS DNA |
| --- | --- |
| RCDS | ≤ 0.2 |
| RCRD | ≤ 0.2 |
| RSIS | 0.203 |
| RCYS | 0.521 |
| PGSA | ≤ 0.2 |
| INQF | ≤ 0.2 |
| RCMW | ≤ 0.2 |
| QPWY | ≤ 0.2 |
| PDHS | ≤ 0.2 |
| CDSD | ≤ 0.2 |
| TLGI | ≤ 0.2 |
| NQER | ≤ 0.2 |
| HRCR | ≤ 0.2 |
| DVPR | ≤ 0.2 |
| LVEQ | ≤ 0.2 |
| RMRN | 0.25 |
| RFRS | 0.446 |
| RFIS | ≤ 0.2 |
| RFYS | ≤ 0.2 |
| RMRS | 0.642 |
| RMYS | 0.361 |
| RSRS | 0.593 |
| RSRN | ≤ 0.2 |
| RSRD | ≤ 0.2 |
| GATS | ≤ 0.2 |

| Variant | one-hybrid fitness for binding NBS DNA |
| --- | --- |
| FYHG | ≤ 0.2 |
| RQDG | ≤ 0.2 |
| PLRC | ≤ 0.2 |
| MYHV | ≤ 0.2 |
| MNMN | ≤ 0.2 |
| NSER | ≤ 0.2 |
| IPMG | ≤ 0.2 |
| MNVG | ≤ 0.2 |
| YLLC | ≤ 0.2 |
| QMFS | 0.251 |
| QMAR | 0.602 |
| QMFR | 0.431 |
| QMAP | ≤ 0.2 |
| QMFD | ≤ 0.2 |
| QMAN | ≤ 0.2 |
| KGLV | ≤ 0.2 |
| WVEH | ≤ 0.2 |
| QVVS | ≤ 0.2 |
| VVYG | ≤ 0.2 |
| QRRL | 0.364 |
| QRDH | 0.381 |
| QCNN | 0.208 |
| QRDD | ≤ 0.2 |
| QRNC | 0.44 |
| QCNC | ≤ 0.2 |

| Variant | one-hybrid fitness for binding NBS DNA |
| --- | --- |
| QRRH | 0.779 |
| QRDP | ≤ 0.2 |
| QRDC | 0.227 |
| NRRH | ≤ 0.2 |
| QRNN | 0.459 |
| QRDN | ≤ 0.2 |
| WYLT | ≤ 0.2 |
| RDFR | ≤ 0.2 |
| EMRY | ≤ 0.2 |
| KWVR | ≤ 0.2 |
| YLCS | ≤ 0.2 |
| TWCL | ≤ 0.2 |
| SYCN | ≤ 0.2 |
| IVKG | ≤ 0.2 |
| CWPS | ≤ 0.2 |
| QRNQ | 0.439 |
| QRWH | 0.301 |
| QSNQ | ≤ 0.2 |
| QRNM | 0.461 |
| QREH | 0.258 |
| QRNP | 0.308 |
| QRYH | 0.486 |
| QRND | 0.306 |
| QCNM | 0.224 |
| QRNH | 0.598 |

| Variant | one-hybrid fitness for binding NBS DNA |
| --- | --- |
| QRDQ | 0.215 |
| QRDM | ≤ 0.2 |
| KICK | ≤ 0.2 |
| QEKS | ≤ 0.2 |
| LWPC | ≤ 0.2 |
| QDAY | ≤ 0.2 |
| RGRV | ≤ 0.2 |
| KRKD | ≤ 0.2 |
| KRKM | 0.253 |
| KRVD | ≤ 0.2 |
| KRKH | 0.482 |
| KRVH | ≤ 0.2 |
| KRVY | ≤ 0.2 |
| KRKP | ≤ 0.2 |
| KRKN | 0.272 |
| KRKY | 0.368 |
| KRKS | 0.536 |
| KRYY | ≤ 0.2 |
| KRVS | 0.395 |
| AKVL | ≤ 0.2 |
| ALSW | ≤ 0.2 |
| HILV | ≤ 0.2 |
| LNQE | ≤ 0.2 |
| DNHT | ≤ 0.2 |
| YLSD | ≤ 0.2 |

| Variant | one-hybrid fitness for binding NBS DNA |
| --- | --- |
| HLNK | ≤ 0.2 |
| MSFM | ≤ 0.2 |
| LRFR | ≤ 0.2 |
| TEAT | ≤ 0.2 |
| QSRW | 0.254 |
| QCRW | 0.371 |
| QTYW | ≤ 0.2 |
| QRRW | 0.384 |
| QTDW | ≤ 0.2 |
| QRDW | ≤ 0.2 |
| QRYW | 0.203 |
| PRYW | ≤ 0.2 |
| PRVW | ≤ 0.2 |
| QTRW | 0.417 |
| PRKW | 0.446 |
| QPRW | ≤ 0.2 |
| NMRT | ≤ 0.2 |
| KSRN | ≤ 0.2 |
| MPIT | ≤ 0.2 |
| SLCY | ≤ 0.2 |
| ADNG | ≤ 0.2 |
| FLPR | ≤ 0.2 |
| QSKW | 0.279 |
| QTVW | ≤ 0.2 |
| QRKW | 0.411 |

| Variant | one-hybrid fitness for binding NBS DNA |
| --- | --- |
| QTKW | 0.439 |
| QRVW | ≤ 0.2 |
| QCKW | 0.324 |
| NCCT | ≤ 0.2 |
| PANC | ≤ 0.2 |
| PYWD | ≤ 0.2 |
| QGMV | ≤ 0.2 |
| TIMA | ≤ 0.2 |
| FGDS | ≤ 0.2 |
| LKMV | ≤ 0.2 |
| RGKR | 0.38 |
| RMKY | 0.311 |
| RAKP | ≤ 0.2 |
| RGVR | ≤ 0.2 |
| RMKR | 0.738 |
| RIKD | ≤ 0.2 |
| RAKR | 0.668 |
| RIVR | 0.28 |
| RIKR | 0.675 |
| RGYR | ≤ 0.2 |
| RAVR | 0.277 |
| RMVR | 0.314 |
